Assay [1] concerns Klebsiella pneumoniae. The settings on record: Concentration 32 ug.mL-1; ASSAY_TEST Inhibition of Bacterial Growth; detection method Absorption (OD600); MEDIA CAMHB; plate type 384well; NBS; CORNING #3640; time 18 hr.
Assay [2] relates to Candida albicans. As to conditions: 32 ug/mL.
For assay [3], the system named is Cryptococcus neoformans. The settings on record: Concentration 32 ug.mL-1; ASSAY_TEST Inhibition of Fungal Growth; detection method Resazurin; Absorption (OD600-OD570); plate type 384well; NBS; CORNING #3640. In general terms: Resazurin is reduced to fluorescent resorufin, in cell work by metabolically active cells.

Each structure is given as a SMILES string. Entries with a potency or affinity are not part of this list.

Here are results for seven compounds from ChEMBL document CHEMBL4513155, “CO-ADD screening of University of Sydney (Australia) compounds” (2021).

On to `Fc1ccc(CCOc2cncc3nnc(-c4ccc(Cl)cc4)n23)cc1F`, for which the Inhibition in assay [1] was -4.32%; in assay [2], 7.82%; in assay [3] it was -0.27%.

For `N#Cc1ccc(-c2nnc3cncc(OCC(O)c4ccc(F)c(F)c4)n23)cc1` (stereo unspecified), the Inhibition in assay [1] was -1.23%; in assay [2], 4.19%; in assay [3] it was -9.99%.

`Fc1ccc(CCOc2cncc3nnc(-c4ccc(C(F)(F)F)nc4)n23)cc1F`: the Inhibition in assay [1] is -0.34%; in assay [2], 2.23%; in assay [3], -5.49%.

Regarding `CN(C)C(COc1cncc2nnc(-c3ccc(C#N)cc3)n12)c1ccc(F)c(F)c1` (stereo unspecified), the Inhibition was 3.41% in assay [1], 5.98% in assay [2] and -16.61% in assay [3].

For the compound `O.O=C1c2cccc3c(-n4cc(CN5CCCNCCN(Cc6cn(-c7ccc8c9c(cccc79)C(=O)N(CCCO)C8=O)nn6)CCCNCC5)nn4)ccc(c23)C(=O)N1CCCO.[Cl-].[Cl-].[Zn+2]`, the Inhibition in assay [1] is 2.32%; in assay [2] it was 7.28%; in assay [3] it was -0.18%.

With `CCN1C(=O)c2cccc3c(-c4cn(CCN5CCCNCCN(CCn6cc([C@]7(O)CC[C@H]8[C@@H]9CCc%10cc(O)ccc%10[C@H]9CC[C@@]87C)nn6)CCCNCC5)nn4)ccc(c23)C1=O.OCCN1CCN(CCCN2c3ccccc3Sc3ccc(Cl)cc32)CC1.[O-][Cl+3]([O-])([O-])[O-].[O-][Cl+3]([O-])([O-])[O-].[Zn+2]`, the Inhibition is -7.97% in assay [1], 5.51% in assay [2] and 7.03% in assay [3].

`COC(COc1cncc2nnc(-c3ccc(C#N)cc3)n12)c1ccc(F)c(F)c1` (stereo unspecified): the Inhibition in assay [1] is -1.15%; in assay [2], 2.84%; in assay [3], -10.36%.

Usually Inhibition stands for the relative decrease from the control value, in per cent.
